# aSyn UTR act: Activators working through SNCA 5'UTR binding (MLPCN); alpha-synuclein 5'UTR reporter, activators screen; activity score, % (tested at 7.5 µM), hits read low; hit rate 7.1% among 300,000; in the data active = activity score below about -60%
# * marks the source's active call; other numbers are inactive results. Not all results are given here.
SMILES,aSyn UTR act
COCCn1c(/C=C/c2ccccc2)nc2ccccc21,-156*
COc1ccc2cc1Oc1ccc(cc1)C[C@H]1c3c(cc4c(c3Oc3cc5c(cc3OC)CCN(C)[C@@H]5C2)OCO4)CCN1C,109
C=CCn1c(O)c(N=NC(=S)Nc2cccc(C)c2)c2ccccc21,94
O=C(Nc1nnc(S(=O)(=O)N2CCCCCC2)s1)c1ccccc1,-65*
O=c1c2cc(-c3ccccc3)sc2nc2n1N=C(c1ccccc1)CS2,-142*
COc1ccccc1/C=C1\SC(N2CCC(C)CC2)=NC1=O,-94*
O=C(Nc1ccc2oc(=O)ccc2c1)c1ccc(-c2cccc([N+](=O)[O-])c2)o1,92
Cn1ccnc1SCc1cn2ccccc2n1,-105*
NC(=O)C1CC(=O)N(c2ccc(OCc3ccc(F)cc3)cc2)C1 (stereo not given),-113*
Oc1oc(-c2ccccc2)nc1C=NCc1ccccc1,-133*
Cc1noc(C(=O)Nc2cccc(Cl)c2)c1Cl,-79*
CC(=O)Nc1c(O)nc(SCC(=O)Nc2ccc(C(C)=O)cc2)[nH]c1=O,-157*
Cc1ccc(C(=O)CCC(=O)Nc2ccccc2F)cc1,-98*
COc1cc(Cl)ccc1OCc1cc(C(=O)N2CCCC(OC)C2)no1 (stereo not given),-148*
Oc1ccc(NC(=S)N=Nc2c(O)[nH]c3ccccc23)cc1,-131*
Nc1ncn([C@H]2C[C@H](O)[C@@H](CO)O2)c(=O)n1,-925*
CCOc1ccc(N/C(C)=C\C(=O)c2ccc3c(c2)OCCO3)cc1,-133*
Cc1ccc(NC(=O)c2cccc(S(C)(=O)=O)c2)cc1,-83*
Nc1nccc(-c2ccc(-n3cnc4ccccc43)cc2)n1,-63*
COc1cccc(C(=O)Nc2nc3ccccc3[nH]2)c1,63
CCCOC1CCCN(C(=O)c2cc(COc3ccc(F)c(F)c3)on2)C1 (stereo not given),-118*
Cc1ccc(C(=O)C2Oc3ccccc3C3CC(c4ccc(C)cc4)=NN23)cc1 (stereo not given),-82*
Fc1cc(Br)ccc1COc1ccc(-c2nnco2)cc1,-133*
NC(=Nc1ccc(Br)cc1)c1ccccc1,-75*
C/C(=N\OC(=O)c1ccc(Cl)cc1)c1sc(-c2ccccc2)nc1C,-124*
SMILES,aSyn UTR act
COC(=O)C(=Cc1ccc(OCc2ccc([N+](=O)[O-])cc2)c(OC)c1)C(=O)OC,-259*
Cn1nnnc1SCC(=O)Nc1nc2c(s1)CCCC2,-102*
CN(C)Cc1ccccc1Sc1ccc2c(c1)CCCC2,104
CC(C)Oc1cccc(C(=O)NC(=S)Nc2ccccc2)c1,-90*
CC(=O)N(C)c1nnc(-c2ccccn2)s1,-71*
Cc1occc1C(=O)N/N=C/c1ccc(Br)s1,-149*
O=C(c1cc2ccccc2oc1=O)N1CCN(c2ncccn2)CC1,-92*
Fc1ccc(-c2ncc3ccccn23)cc1,-101*
CCOc1cccc(/C=N/Nc2ccc(S(=O)(=O)N(CC)CC)cn2)c1O,88
O=C(Nc1ccc(CN2CCOCC2)cc1)c1cc2ccccn2n1,72
CCOC(=O)c1sc(NC(=O)CSc2nccn2C)nc1C,-112*
O=C(Nc1nccs1)c1ccc(COc2c(F)c(F)cc(F)c2F)cc1,-107*
O=C(/C=C/NNC(=O)c1ccc(Cl)cc1)c1ccccc1,-77*
COc1ccc2nc(N3C(=O)C(O)=C(C(=O)c4ccco4)C3c3ccccc3OC)sc2c1 (stereo not given),-114*
CC(C)=CCC/C(C)=C/CC(C)(C)CNCCN1CCNCC1,-64*
Cc1nc2ccccc2c(=O)n1/N=C/c1cccs1,-79*
O=C(Nc1ccc(N2CCOCC2)nc1)c1cccs1,-104*
CC(=O)Nc1ccc(NC(=O)CSc2ccc(-c3ccc4c(c3)OCO4)nn2)cc1,-66*
Oc1ccc(/C=N/Nc2cccc3cccnc23)c(O)c1,-405*
COc1ccccc1C(=O)NNC(=S)NC(=O)c1sc2ccccc2c1Cl,-138*
COc1ccc(CCn2nc(C)c([N+](=O)[O-])c2C)cc1,-101*
COc1ccccc1-c1ccc(SCc2ccccc2)nn1,-140*
S=C(Nc1ccccc1)c1ccccn1,-165*
CC(=O)c1ccc(N/N=C2/CCCNC2=O)cc1,-74*
Cc1cc(C)nc(NC(=O)/C=C/c2ccccc2Cl)n1,-161*
SMILES,aSyn UTR act
Cc1ccc(/C=N/NC(=O)c2cc(-c3cccnc3)nc3ccccc23)cc1,81
CC(=O)/C(N=Nc1ccc2c(c1)OCO2)=C(\C)O,-245*
Cc1ccc(NC(=O)Nc2cccnc2)cc1Cl,-111*
Cc1c(C(=O)c2ccccc2)oc2ccc3ccccc3c12,-116*
Cc1cccc(C)c1OCc1cc(C(=O)N2CCN(c3ccc(F)cc3)CC2)no1,-72*
Cn1c(=O)c2nc(-c3ccc(Cl)cc3Cl)oc2c2ccccc21,-72*
Cc1ncsc1C(=O)Nc1nc2c(s1)CC(C)CC2 (stereo not given),-126*
O=C(N/C=C/c1ccccc1)c1ccccc1,-135*
CC1CCC(NC(=O)CCNC(=O)c2ccc(Br)cc2)CC1 (stereo not given),-71*
CN(Cc1ccccc1)C(=O)C(C(=O)c1ccc(F)cc1)n1cc(Cl)ccc1=O (stereo not given),-67*
Cc1ccc(C2=NNC(C(O)C(O)C(O)C(C)O)S2)cc1 (stereo not given),-87*
Cn1cc(Br)c(C(=O)Nc2sc3c(c2C(N)=O)CCCC3)n1,-114*
C=CCSc1ncnc2c1oc1nc3c(cc12)COC(C)(C)C3,-141*
CC(C)c1ccc(-c2cc(C(=O)NN3CCN(C)CC3)c3ccccc3n2)cc1,-117*
CCSc1nnc(-c2ccc(Cl)cc2Cl)o1,-260*
O=C(NCCC1=CCCCC1)c1cnccn1,-114*
[O-]/[N+](=C/c1cccnc1)c1ccc(Br)cc1,-95*
O=C(/C=C/c1ccc(Cl)cc1Cl)Nc1cccc(S(=O)(=O)NC2=NCCCCC2)c1,-67*
CCOC(=O)c1c(-c2ccccc2)nc2cc(C)ccn12,-104*
Cc1ccccc1Nc1nnc(SCC(=O)NC(=O)Nc2ccc3c(c2)OCCO3)s1,-86*
COc1ccc2nc(-c3ccccc3)[nH]c2c1,-71*
O=C1NC(=O)/C(=C\c2ccc(Oc3cnccn3)cc2)S1,-191*
Cc1ccc(Oc2nccc(-c3ccc(Cl)cc3)n2)cc1,-67*
CCOc1ccc(NC(=O)Nc2cccc(C)n2)cc1,-143*
Cc1cc2oc(=O)cc(CN3CCC(C)CC3)c2c(C)c1Cl,-88*
SMILES,aSyn UTR act
CSc1ccc(/C=N/NC(=O)c2sccc2C)cc1,-89*
Nc1nc(Nc2ccccc2F)sc1C(=O)c1ccccc1,-188*
CN(C)/C=C/C(=O)c1ccc(-n2cccc2)cc1,-88*
COc1cc(C(=O)/C=C/c2cccnc2)ccc1O,-107*
Oc1ccc(Nc2ncnc3c2oc2ccccc23)cc1,-116*
Cc1nc(NC(=O)C2CC2)sc1C(=O)Nc1ccccc1Cl,-164*
Cc1cc(C)nc(SCC(=O)NC2=NN=C(c3ccc(Br)cc3)CS2)n1,-74*
Cc1oc(-c2ccc(-c3ccccc3)cc2)nc1CN(C)C1CCOC1 (stereo not given),-113*
Cc1cc(NCc2ccccn2)n2ncc(-c3ccccc3)c2n1,-155*
O=c1c2ccccc2nnn1COc1cccc(Cl)c1,-107*
COc1cc(/C=N/OCC(=O)Nc2cc(C)cc(C)c2)ccc1OCc1ccc(Cl)cc1,-128*
O=c1c(-c2ccc(O)cc2)coc2cc(OC3OC(CO)C(O)C(O)C3O)cc(O)c12 (stereo not given),-83*
COc1ccc(C(=O)Nc2cccc(C(=O)N/N=C/c3ccc(OC)cc3OC)c2)cc1,83
COC(=O)c1ccc2c(c1)C(C)(C)C(/C=C/c1ccc(O)cc1)=[N+]2C,119
CC1(C(=O)OCC(=O)Nc2ccc3ccccc3c2)CC1(Cl)Cl (stereo not given),-78*
COc1ccc(/C=C/c2nc(-c3ccccc3O)n[nH]2)cc1OC,-132*
Cc1cc(N/N=C2/CCCc3ccccc32)nc2ccccc12,-172*
CC(=O)c1sc2nc(-c3ccco3)ccc2c1N,-81*
O=C(CN1CCN(Cc2ccccc2)CC1)N/N=C/C=C/c1ccco1,-95*
Cc1cc(OCc2cc(C(=O)N(C)CC3CCOCC3)no2)cc(C)c1Cl,-72*

# Bioassay records deposited in PubChem by Broad Institute.
